Screening data deposited in PubChem by several laboratories.
MazF activator: MazEF (E. coli) toxin RNase activation; 350,000 compounds, 0.32% hits; AID 504720; activation, % at 20 µM; P0AE70; FAM/BHQ RNA-DNA oligo cleavage fluorescence, 5 h; in the data active means activation above about 50%
Mtb UGM inh: Mtb UDP-galactopyranose mutase inhibition. P9WIQ1. purified UGM, fluorescence polarization probe displacement. inhibition, % at 10 µM. 320,000 compounds, 0.06% hits; in the data active means inhibition above about 10%, passing the limit was not always enough; inconclusive means no clear call, values can overlap the other calls
Mtb betalactam: beta-lactam sensitization of Mtb H37Rv | M. tuberculosis H37Rv growth with meropenem, percent inhibition | inhibition, % at 25 µM | 330,000 compounds, 0.27% hits; call rule not given here;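 further: growth measured after seven days incubation then overnight dye step; 0% = bacteria only wells and 100% = bacteria with antibiotic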
TcdB GH inh: TcdB glycohydrolase inhibition; P18177; TcdB glycohydrolase enzymatic assay, plate reader; AID 652162; inhibition, % at 9.99 µM; 350,000 compounds, 0.24% hits; in the data active means inhibition above about 10%
RecA intein inh: Mtb RecA intein splicing inhibition; P9WHJ3; cell-free RecA intein splicing, fluorescence; inhibition, % (test concentration not listed); 290,000 compounds, 0.75% hits; AID 2221; in the data active means inhibition above about 30%; inconclusive means no clear call, values can overlap the other calls;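 further: 0% = vehicle wells and 100% = reference inhibitor control wells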
Rv3671c inh: Rv3671c (M. tuberculosis) protease inhibition; AID 2606; P9WHR9; inhibition, % at 5.96 µM; 320,000 compounds, 0.048% hits; in the data active means inhibition above about 38%;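 further: extracellular domain of Rv3671c used as enzyme; 0% = enzyme with DMSO and 100% = no enzyme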
Active calls of the source: *; i = inactive; ? = inconclusive; . = no result given. Most compounds without a hit are left out; they make up all but 0.97% or so of the library.

SMILES	MazF activator	Mtb UGM inh	Mtb betalactam	TcdB GH inh	RecA intein inh	Rv3671c inh
Cc1ccc([N+](=O)[O-])cc1N/C=C1\CCCCC1=O	98.0*	1.6	-6.0	0.5	1.1	1.0
COc1cccc(NC(=O)N[C@@H]2CC[C@H](CC(=O)Nc3ccc(-c4ccccc4)cc3)O[C@H]2CO)c1	.	.	.	-1.9	.	.
COc1ccc(S(=O)(=O)Nc2cccc3c2O[C@@H](CN(C)Cc2ccccc2)[C@@H](C)CN([C@H](C)CO)C3=O)cc1	.	.	.	-0.9	.	.
CN(C)c1ccc(C(=O)OCC#CCSc2nnc(-c3cccc4ccccc34)o2)cc1	-6.7	-1.9	5.4	13.5*	.	-1.4
CCCCCCOc1ccc(C(=O)n2cnc(N)n2)cc1	-4.1	-4.9	-3.2	.	53.8*	6.2
CC(=O)c1coc2c1cc(O)c1ccccc12	8.4	0.1	?	.	3.8	-13.2
CCOC(=O)c1sc(N(Cc2ccccc2)C(=O)COC(=O)c2ccccc2O)nc1C	-7.4	0.7	8.2	-11.9	-2.0	5.9
CO[C@@H]1CN(C)C(=O)c2cc(NC(=O)NC(C)C)ccc2OC[C@@H](C)N(S(C)(=O)=O)C[C@H]1C	.	.	.	16.1*	.	.
CC(C)(Oc1ccc(Cl)cc1)C(=O)NC1CCSC1=O (configuration not stated)	2.7	-0.9	-8.6	0.8	-0.2	6.9
Cc1ccc(C)c(N2CCN(C(c3ccncc3)c3nnnn3Cc3ccccc3)CC2)c1 (configuration not stated)	2.2	1.1	-5.9	.	10.2	-4.3
Cc1nn(-c2ccccc2)c(C)c1NC(=O)COC(=O)CCc1ccccc1	-3.3	1.3	-3.7	0.4	-1.3	-8.0
Cc1cc(NC(=O)CCCN2C(=O)c3cccc4cccc(c34)C2=O)no1	3.7	-3.7	-1.6	11.1*	-1.1	6.9
CO[C@@H]1CN(C)C(=O)c2ccc(NC(C)=O)cc2OC[C@@H](C)N(C(=O)Nc2ccccc2F)C[C@H]1C	.	.	.	-0.9	.	.
C=CCN1C(=O)S/C(=C\c2ccc(N3CCOCC3)cc2C)C1=O	103.4*	2.6	0.6	.	-1.6	10.2
O=[N+]([O-])c1cccc(CN2CCN(c3cccc4[nH]ccc34)CC2)c1	-1.9	2.0	3.4	5.0	-3.5	7.0
Cc1ccc(-n2c(-c3cn(C)nc3C)n[nH]c2=S)cc1	.	2.6	16.6	.	-0.2	-1.8
O=C(CC(=O)N/N=C/c1ccc(O)cc1)N/N=C/c1ccc(O)cc1	2.1	1.2	-2.1	24.4*	3.1	10.1
Cc1ccc(-n2c(SCC(=O)O)nc3c(sc(=S)n3-c3ccc(C)c(C)c3)c2=O)cc1	3.0	-0.6	8.4	30.2*	-23.6	-4.7
CNC(=O)C[C@@H]1CC[C@@H]2[C@H](COc3ccc(NC(=O)c4ccc(OC)cc4)cc3C(=O)N2C)O1	.	.	.	0.9	.	.
O=C1c2c(O)cc(O)cc2O[C@H](c2ccc(O)c(O)c2)[C@H]1O	5.2	-2.8	1.5	-4.5	-8.0	-2.7
CN1CCN(C(=O)C[C@@H]2CC[C@@H]3[C@H](COC[C@@H](O)CN3CC3CCCC3)O2)CC1	.	.	.	0.9	.	.
COc1cc2[nH]c3c(N4CCN(c5ccc(Cl)cc5)CC4)ncnc3c2cc1OC	31.6	0.8	3.9	.	2.4	37.9*
O=C1c2ccccc2C(=O)c2c1ccc(C(=O)N1CCCCC1)c2NCCO	2.0	-2.4	17.0	.	-1.5	2.8
COc1ccc(C(=O)N/N=C\c2coc3ccc(C)cc3c2=O)cc1	74.8*	0.3	-2.9	0.0	6.9	6.8
COc1cccc(N=Nc2ccc3ccccc3c2O)c1	76.4*	2.3	2.9	-0.1	6.6	-1.1
SMILES	MazF activator	Mtb UGM inh	Mtb betalactam	TcdB GH inh	RecA intein inh	Rv3671c inh
COc1cc(-c2n[nH]c(=S)n2/N=C/c2cccn2C)cc(OC)c1OC	-3.9	0.5	1.8	11.4*	3.8	10.1
COc1ccccc1/C=N/Nc1cc(N(C)C)nc(N(C)C)n1	8.9	0.7	7.5	1.3	44.3*	-12.7
C[C@H](CO)N1C[C@H](C)[C@H](CN(C)Cc2ccc(Cl)c(Cl)c2)Oc2c(NC(=O)c3nc4ccccc4s3)cccc2C1=O	.	.	.	0.3	.	.
COc1ccc(C(=O)NNC2=Nc3cccc4cccc2c34)cc1	50.0*	0.5	0.5	0.9	-2.6	-5.0
COC(=O)CSc1nnc([C@H](Cc2ccccc2)NC(=O)OC(C)(C)C)o1	0.3	0.6	99.6	.	0.4	0.1
C[C@@H]1CCCCO[C@H](CN(C)Cc2ccc(C(=O)O)cc2)[C@H](C)CN([C@@H](C)CO)C(=O)c2cc(NS(=O)(=O)c3ccc(Cl)cc3)ccc2O1	.	.	.	-0.9	.	.
CC1CCCC/C1=N\NS(=O)(=O)c1ccc(Br)cc1 (configuration not stated)	78.3*	2.3	-3.5	.	0.6	1.3
COc1ccc(C2CC(c3ccc(Cl)cc3)Nc3nc(NC(=O)c4ccco4)nn32)cc1 (configuration not stated)	160.1*	.	.	.	20.9	.
C/C(=N\NS(=O)(=O)c1ccc(C)c([N+](=O)[O-])c1)c1cccs1	0.3	-3.5	-1.4	-1.9	-0.3	-0.6
CC(C)Oc1cccc(C(=O)C2CCCN(C(=O)c3cc(C(F)(F)F)[nH]n3)C2)c1 (configuration not stated)	1.1	1.0	-7.2	1.3	-1.0	-8.1
Cc1[nH]n(C(C)(C)C)c(=O)c1Sc1ccccc1	-5.4	-1.0	-0.5	.	50.1*	-2.9
O=C(O)c1ccc(/C=N/Nc2nc3ccccc3[nH]2)cc1	-7.1	0.0	9.8	1.8	-1.8	1.0
N#CC1=C(N)Oc2n[nH]c(-c3cccs3)c2C1C1C=CCCC1 (configuration not stated)	6.9	-2.3	0.2	.	9.5	-21.4
COc1ccccc1NC(=O)CSc1nc2c(sc3ccccc32)c(=O)n1CCN(C)C	17.1	1.4	-7.0	0.3	35.4*	-6.1
CC(=O)N1CCN(c2ccc(N=Cc3c(O)n(Cc4ccccc4)c(=O)[nH]c3=O)cc2)CC1	77.2*	.	.	.	-7.2	.
Fc1ccccc1Nc1n[nH]c(=S)s1	3.3	1.7	-8.4	10.0*	-0.4	5.5
COc1cc(/C=N/NC(=O)CSc2ccccn2)ccc1O	1.8	0.8	-6.7	10.9*	-2.6	5.7
NC(=O)[C@H](Cc1cc2ccccc2s1)NC(=O)[C@@H]1CC2(CC(c3cccc(NC(=O)[C@@H]4CCC(=O)N4)c3)=NO2)CN1C(=O)/C=C/c1c(F)cccc1Cl (some centres not stated)	-19.4	-1.4	75.1	.	32.7*	-129.5
C[C@@H]1CN([C@H](C)CO)S(=O)(=O)c2ccc(C3=CCCCC3)cc2O[C@H]1CN(C)C(=O)c1ccccc1	.	.	.	1.3	.	.
O=C(CNS(=O)(=O)c1ccc([N+](=O)[O-])cc1)N/N=C\c1ccc(O)cc1	3.9	0.1	-1.5	13.6*	1.2	-2.4
COc1ccc(C2(CNC(=O)c3ccc(OC)c([N+](=O)[O-])c3)CCCCC2)cc1OC	1.1	3.9	11.3	12.0*	-1.2	2.0
CO[C@H]1CN(C)C(=O)c2ccc(NC(=O)c3cnccn3)cc2OC[C@@H](C)N(C(C)=O)C[C@@H]1C	.	.	.	0.3	.	.
